Measured values reported in PubChem BioAssay (NCI).
This is part of a sample that, as a whole, favours compounds with a hit. Of some 79,000 tested, about 15% had one in any assay. A number with no mark means an inactive call. The source made the active and inactive calls. Cut-off read from the data, not from the text of the source: active = growth inhibition above about 70%; inactive = the rest.

Experiments:
[1] = NCI Yeast Anticancer Drug Screen. Data for the rad50 strain (AID 155);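 note: 0% = growth of vehicle-only cultures of the same strain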; conditions: S. cerevisiae rad50 strain growth inhibition; at 50.0 µM; active compounds read high
In short: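 Compounds were tested on a yeast strain with an engineered DNA damage repair alteration; the reported value is growth inhibition normalised to vehicle treatment.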

[2] = NCI Yeast Anticancer Drug Screen. Data for the mec2-1 strain (AID 157); conditions: S. cerevisiae mec2-1 strain, at 50.0 µM, active compounds read high
In short: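 Each compound was tested on mec2-1 yeast, a strain altered in DNA damage repair or cell cycle control. Growth inhibition is reported relative to vehicle.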

[3] = NCI Yeast Anticancer Drug Screen. Data for the sgs1 mgt1 strain (AID 161);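 note: 0% = growth of cultures given vehicle only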; conditions: S. cerevisiae sgs1 mgt1 strain, at 50.0 µM, active compounds read high
In short: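 Genetically altered yeast, compound exposure, growth inhibition relative to vehicle.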

[4] = NCI Yeast Anticancer Drug Screen. Data for the cln2 rad14 strain (AID 165);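 note: 0% = growth equal to vehicle treated cultures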; conditions: S. cerevisiae cln2 rad14 strain, at 50.0 µM, active compounds read high
In short: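 Test compounds were added to cln2 rad14 yeast cultures; inhibition of growth was then determined by comparison with vehicle treatment.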

[5] = NCI Yeast Anticancer Drug Screen. Data for the bub3 strain (AID 167); conditions: S. cerevisiae bub3 mutant strain, at 50.0 µM, active compounds read high
In short: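 Growth of a checkpoint-deficient yeast mutant is measured after compound exposure. Values represent inhibition relative to vehicle.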

[6] = NCI Yeast Anticancer Drug Screen. Data for the mlh1 rad18 strain (AID 175); conditions: S. cerevisiae mlh1 rad18 strain growth inhibition; at 50.0 µM; active compounds read high
In short: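 Inhibition values reflect reduced growth of mutant yeast versus vehicle-treated controls following compound exposure; the mutations affect DNA damage repair.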

SMILES	growth inhibition [1]	growth inhibition [2]	growth inhibition [3]	growth inhibition [4] [%]	growth inhibition [5]	growth inhibition [6]
CN(C)c1ccc(C2(c3ccc(N(C)C)cc3)OC(=O)c3cc(N(C)C)ccc32)cc1	4.55%	-6.2%	-0.75%	-31.7	16.4%	33.7%
CCOC(=O)C(C(=O)OCC)=C(C)C	-9.9%	-32%	-12.2%	-3.1	-26.1%	-37.3%
N#CC1C=CN(Cc2ccccc2)C=C1C(=O)c1ccccc1 (stereo unspecified)	-1.5%	-3.9%	-5.85%	2.55	7.6%	5.2%
O=C(O)CCSC1(SCCC(=O)O)CCCCC1	-23.9%	-17.9%	-8.55%	-3.25	-9%	-23.6%
NC(N)=Nc1ccccc1OC1OC(CO)C(O)C(O)C1O (stereo unspecified)	-12.4%	16.1%	2.55%	-50.5	-7%	-2.25%
COC(=O)c1ccc(NCc2cc(O)ccc2O)cc1O	88.5% (active)	90.5% (active)	83.7% (active)	67.7	84.8% (active)	91.5% (active)
ClCCCOCc1ccccc1	8.2%	-13.2%	3.65%	16.4	11.9%	6.3%
Cc1ccc(-c2nc(SCc3ccc(Cl)cc3)[nH]c(=O)c2CCO)cc1	55.5%	14.3%	38.8%	34.4	47.7%	32.2%
Cc1cccc(NC(=O)COc2ccc(Cl)cc2C)c1	8.35%	4.4%	9.55%	39.5	0.4%	-0.2%
O=C(O)CNC(=O)Cc1ccccc1	-29.8%	-12.6%	-1.1%	10.2	-38.6%	-7.3%
CC(C)=CCC1=C(OC2OC(CO)C(O)C(O)C2O)C(=O)c2ccccc2C1=O (stereo unspecified)	15.2%	15.6%	11.2%	6.95	6.55%	5.5%
CCCCNC(=O)C(c1ccccc1)c1ccccc1	22.1%	14.9%	10.8%	-12.3	14.3%	4.2%
CO/C(=N\N=C\c1cccc(Cl)c1)c1ccncc1	6.35%	-9.6%	-13.8%	-24.4	-18.1%	-11.1%
N#Cc1ccc(OC(=O)Nc2ccccc2Cl)cc1	0.5%	-8.6%	21.4%	26.4	15.4%	13.8%
COc1cc(C(=O)Nc2c3ccccc3nc3ccccc23)cc(OC)c1OC	-19.9%	-4.55%	7.8%	-23.6	-3.3%	-14.6%
COc1c(Cl)cc(Cl)c(C)c1C(C)C(=O)O (stereo unspecified)	21.4%	5.85%	2.6%	16.3	25.5%	10.9%
Nc1nc(-c2ccncc2)cc(-c2cc(-c3ccncc3)nc(N)n2)n1	-7.7%	-0.25%	-8.65%	-21.9	-12.3%	10.3%
NC(=O)CCC(NS(=O)(=O)c1ccc(NC(=O)c2ccccc2)cc1)C(=O)O (stereo unspecified)	4%	-4.1%	-22.9%	19.6	-5.7%	-1.95%
Cc1cn(C)c2c1-c1c(cnn1-c1ccccc1)CC2	15.6%	3.75%	44%	-2.4	4.8%	23.4%
O=C1CC(=O)N2CCCCC2N1 (stereo unspecified)	-17.7%	-5.15%	-0.25%	-10.9	6.4%	-25.7%
COc1cc(C=Nc2ccc(C(C)C)cc2)cc(OC)c1OC	9.25%	13.3%	19.1%	8.35	-4.65%	12.7%

SMILES	growth inhibition [1]	growth inhibition [2]	growth inhibition [3]	growth inhibition [4] [%]	growth inhibition [5]	growth inhibition [6]
CCCCC(=O)Nc1ccc(Cl)cc1	18.2%	7.8%	6.5%	8.2	-19.9%	11.7%
O=C1OCCC1=P(c1ccccc1)(c1ccccc1)c1ccccc1	-5.6%	-30.9%	6.9%	9.45	-7.4%	-4.85%
CCCCN(CCCC)CCC(O)c1cc(C(F)(F)F)nc2c(C(F)(F)F)cccc12 (stereo unspecified)	-0.6%	25.7%	0.45%	49.2	13.3%	41.1%
O=C1CC[C@H](NC(=O)Cc2ccccc2)C(=O)N1	-11.8%	-6.55%	-14.4%	6.35	-11.9%	-13.6%
O=CNCC(O)c1ccc2c(c1)[nH]c1ccccc12 (stereo unspecified)	30.6%	-16.2%	-1.45%	-10.3	19%	47.4%
COc1c2c(cc3occ(-c4ccc(CC=C(C)C)cc4)c(=O)c13)OC(C)(C)C=C2	-3.8%	-11.6%	-3%	-24.8	-12.4%	-35.5%
O=C(Nc1cc(-c2ccccc2)nn1-c1ccccc1)c1ccc(Cl)cc1	-16.4%	-19.9%	-17.8%	15.2	-29.1%	-9.65%
Cn1c(=O)c2[nH]c(=S)n(C)c2n(C)c1=O	31.8%	-8.35%	-2%	11.2	-13.6%	15.5%
O=c1[nH]c(=O)n(C2CC(O)C(CO)O2)cc1NN=NCCCc1ccccc1 (stereo unspecified)	-21.8%	-12.4%	-8.5%	10.8	-11.3%	-32.5%
Cc1nn(C(=O)c2c(-c3ccccc3)noc2C)c(C)c1N=Nc1cc(C(F)(F)F)cc(C(F)(F)F)c1	-6.2%	-8.85%	-2.9%	20.5	-2.7%	0.6%
C=CCN1COc2c(cc3c4c(cccc24)C(=O)O3)C1	-0.25%	-4.25%	10.1%	8.35	6.35%	8.35%
CCOc1ccc(C2=C/C(=C/c3cccs3)C(=O)O2)cc1	4.2%	-7.2%	-1.15%	-25.6	14.4%	-5.9%
COc1ccc(/C=C/C(C)=O)c(OC)c1	3%	-12.3%	2.15%	-20.6	0.05%	-4.95%
CC(=O)Oc1cc(OC(C)=O)c2c(c1C)CC[C@@H]1[C@@H]2CC[C@]2(C)[C@@H](OC(C)=O)CC[C@@H]12	18.1%	10.1%	-0.25%	-17	-5.3%	34.3%
CCCc1c(C(=O)OCC)[nH]c(C(=O)CCC(=O)c2[nH]c(C(=O)OCC)c(CCC)c2C(=O)OCC)c1C(=O)OCC	20.2%	-13.5%	-10.9%	-19.4	-15.7%	2.35%
O=[N+]([O-])c1ccc2nc(-c3ccccn3)c(-c3ccccn3)nc2c1	43.9%	18.4%	42.6%	18.1	47.5%	41%
O=C1c2ccccc2C(=O)N1CC(O)COc1cccc2ccccc12 (stereo unspecified)	-23.1%	-79.5%	-24.4%	-13.9	8.3%	-14.8%
Cc1cc(Cl)c(=O)n(-c2ccc(Cl)cc2)n1	27.3%	-4.6%	9.45%	4.7	15.3%	44.9%
CCc1c(COC(=O)NC)c(COC(=O)NC)cc2c1[nH]c1ccccc12	-16.6%	-1.95%	-2.95%	-16.4	-41%	-14.6%
CCn1c(=NC(=O)c2ccccc2O)sc2ccccc21	16.5%	4%	2.15%	17.9	-5.7%	-3.05%
